From the supplement of paper PMC11732987, “Enantioselective OTUD7B fragment discovery through chemoproteomics screening and high-throughput optimisation” (Communications Chemistry, 2025)

Key:
Assay in all cases: log2 ratio of Biotin-Ahx-Ub-VS probe labelling (fragment/DMSO); higher = less target engagement (more negative = stronger competition), active = hit call of the paper (q ≤ 0.05, log2 ratio ≤ -1)
Settings in all cases: compound concentration: 200 uM; treatment time: 3 h
USP42 = target: T1, USP42 (UniProt Q9H9J4)
T1 sequence (whole entry): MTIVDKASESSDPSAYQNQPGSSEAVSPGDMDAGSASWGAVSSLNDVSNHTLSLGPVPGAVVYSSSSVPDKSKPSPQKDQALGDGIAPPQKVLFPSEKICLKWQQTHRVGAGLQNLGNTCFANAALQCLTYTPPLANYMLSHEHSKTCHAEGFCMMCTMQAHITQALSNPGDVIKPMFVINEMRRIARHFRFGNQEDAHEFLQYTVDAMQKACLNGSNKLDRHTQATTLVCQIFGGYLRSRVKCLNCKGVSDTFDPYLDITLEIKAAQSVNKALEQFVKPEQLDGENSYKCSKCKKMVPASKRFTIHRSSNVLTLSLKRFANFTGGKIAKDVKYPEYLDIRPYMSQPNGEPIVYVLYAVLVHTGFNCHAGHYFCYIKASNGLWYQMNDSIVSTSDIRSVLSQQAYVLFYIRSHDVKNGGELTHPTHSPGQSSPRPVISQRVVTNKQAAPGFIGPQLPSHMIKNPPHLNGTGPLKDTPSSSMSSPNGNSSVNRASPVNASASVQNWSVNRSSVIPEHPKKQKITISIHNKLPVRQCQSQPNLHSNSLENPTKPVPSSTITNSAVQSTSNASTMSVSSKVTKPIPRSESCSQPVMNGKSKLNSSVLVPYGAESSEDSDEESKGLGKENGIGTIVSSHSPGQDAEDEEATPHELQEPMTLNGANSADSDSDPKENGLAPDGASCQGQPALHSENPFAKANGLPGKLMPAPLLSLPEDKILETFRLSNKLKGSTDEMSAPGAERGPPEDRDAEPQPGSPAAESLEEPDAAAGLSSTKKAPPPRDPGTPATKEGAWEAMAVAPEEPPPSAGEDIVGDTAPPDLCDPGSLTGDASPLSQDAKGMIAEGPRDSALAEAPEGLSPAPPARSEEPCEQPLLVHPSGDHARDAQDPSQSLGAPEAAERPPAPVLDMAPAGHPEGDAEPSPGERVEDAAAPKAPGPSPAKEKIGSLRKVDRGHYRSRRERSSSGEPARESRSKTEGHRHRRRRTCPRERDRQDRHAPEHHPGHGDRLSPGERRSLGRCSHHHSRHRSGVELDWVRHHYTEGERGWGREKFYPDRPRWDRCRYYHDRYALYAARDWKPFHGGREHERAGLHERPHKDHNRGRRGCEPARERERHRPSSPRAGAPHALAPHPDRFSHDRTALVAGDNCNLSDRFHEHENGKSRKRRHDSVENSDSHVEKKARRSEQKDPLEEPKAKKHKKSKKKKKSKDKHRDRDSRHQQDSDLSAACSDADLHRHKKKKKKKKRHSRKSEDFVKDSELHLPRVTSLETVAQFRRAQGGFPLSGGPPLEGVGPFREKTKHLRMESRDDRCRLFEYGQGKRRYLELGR
Method in brief: (§1)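 In triplicate, 495 µg of HEK293T lysate per sample was incubated with fragment at 200 µM or vehicle for 3 h. Biotin-Ahx-Ub-VS was then added to 0.5 µM final for 1 h, and labelled DUBs were captured with NeutrAvidin, digested with LysC and trypsin, and measured by diaPASEF LC-MS/MS. Data are average log2 fragment/vehicle ratios by unpaired t-test from global-median-normalised Spectronaut label-free quantities, restricted to proteins with ≥2 unique peptides.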

USP46 = USP46 (UniProt P62068)
Chain of USP46 (P62068 whole entry): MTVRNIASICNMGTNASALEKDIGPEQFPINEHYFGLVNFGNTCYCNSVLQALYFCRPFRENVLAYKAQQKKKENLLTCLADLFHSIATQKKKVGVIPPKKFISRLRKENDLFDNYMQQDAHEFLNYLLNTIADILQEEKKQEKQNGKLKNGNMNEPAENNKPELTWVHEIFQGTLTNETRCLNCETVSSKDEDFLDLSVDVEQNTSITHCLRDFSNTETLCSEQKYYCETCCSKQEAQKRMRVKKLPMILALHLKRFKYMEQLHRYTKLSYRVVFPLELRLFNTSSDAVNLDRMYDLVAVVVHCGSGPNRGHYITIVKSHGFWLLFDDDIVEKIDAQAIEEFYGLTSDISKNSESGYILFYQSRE
Method in brief: as §1

USP47 = target: T2, USP47 (UniProt Q96K76)
T2 sequence (whole entry): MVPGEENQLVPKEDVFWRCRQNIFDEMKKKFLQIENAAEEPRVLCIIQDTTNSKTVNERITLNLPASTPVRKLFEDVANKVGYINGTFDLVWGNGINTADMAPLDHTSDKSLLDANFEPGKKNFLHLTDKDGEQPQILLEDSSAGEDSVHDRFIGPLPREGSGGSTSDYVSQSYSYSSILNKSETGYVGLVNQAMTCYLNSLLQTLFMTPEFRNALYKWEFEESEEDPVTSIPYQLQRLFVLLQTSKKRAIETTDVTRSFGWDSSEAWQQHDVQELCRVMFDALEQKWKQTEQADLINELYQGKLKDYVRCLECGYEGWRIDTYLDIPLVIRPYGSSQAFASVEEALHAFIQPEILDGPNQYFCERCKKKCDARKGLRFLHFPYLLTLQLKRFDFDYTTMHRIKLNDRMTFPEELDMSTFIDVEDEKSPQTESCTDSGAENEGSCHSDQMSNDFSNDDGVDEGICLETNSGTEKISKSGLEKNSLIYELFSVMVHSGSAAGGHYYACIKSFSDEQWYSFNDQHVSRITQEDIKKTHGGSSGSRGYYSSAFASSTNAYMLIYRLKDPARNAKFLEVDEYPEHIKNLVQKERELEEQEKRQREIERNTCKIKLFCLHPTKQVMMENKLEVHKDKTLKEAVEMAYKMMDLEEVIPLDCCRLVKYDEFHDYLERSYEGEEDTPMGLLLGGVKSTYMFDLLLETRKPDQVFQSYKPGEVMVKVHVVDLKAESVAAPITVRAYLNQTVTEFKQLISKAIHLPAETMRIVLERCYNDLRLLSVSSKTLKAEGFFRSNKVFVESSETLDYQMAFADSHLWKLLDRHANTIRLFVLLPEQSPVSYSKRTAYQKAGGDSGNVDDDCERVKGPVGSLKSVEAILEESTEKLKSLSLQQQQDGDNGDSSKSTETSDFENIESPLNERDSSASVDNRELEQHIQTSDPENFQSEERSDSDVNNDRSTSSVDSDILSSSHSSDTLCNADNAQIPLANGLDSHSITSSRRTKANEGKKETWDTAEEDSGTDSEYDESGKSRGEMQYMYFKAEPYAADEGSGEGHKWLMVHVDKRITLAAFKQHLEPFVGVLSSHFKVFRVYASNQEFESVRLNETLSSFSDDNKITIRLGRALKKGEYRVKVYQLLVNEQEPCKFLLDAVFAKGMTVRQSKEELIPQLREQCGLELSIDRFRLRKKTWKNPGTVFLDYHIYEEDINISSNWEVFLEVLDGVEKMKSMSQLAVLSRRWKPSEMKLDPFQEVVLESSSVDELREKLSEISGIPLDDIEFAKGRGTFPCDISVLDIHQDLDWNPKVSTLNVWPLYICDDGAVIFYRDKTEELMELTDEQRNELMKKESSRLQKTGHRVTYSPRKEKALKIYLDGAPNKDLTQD
Method in brief: as §1

USP48 = target: T3, USP48 (UniProt Q86UV5)
T3 sequence (whole entry): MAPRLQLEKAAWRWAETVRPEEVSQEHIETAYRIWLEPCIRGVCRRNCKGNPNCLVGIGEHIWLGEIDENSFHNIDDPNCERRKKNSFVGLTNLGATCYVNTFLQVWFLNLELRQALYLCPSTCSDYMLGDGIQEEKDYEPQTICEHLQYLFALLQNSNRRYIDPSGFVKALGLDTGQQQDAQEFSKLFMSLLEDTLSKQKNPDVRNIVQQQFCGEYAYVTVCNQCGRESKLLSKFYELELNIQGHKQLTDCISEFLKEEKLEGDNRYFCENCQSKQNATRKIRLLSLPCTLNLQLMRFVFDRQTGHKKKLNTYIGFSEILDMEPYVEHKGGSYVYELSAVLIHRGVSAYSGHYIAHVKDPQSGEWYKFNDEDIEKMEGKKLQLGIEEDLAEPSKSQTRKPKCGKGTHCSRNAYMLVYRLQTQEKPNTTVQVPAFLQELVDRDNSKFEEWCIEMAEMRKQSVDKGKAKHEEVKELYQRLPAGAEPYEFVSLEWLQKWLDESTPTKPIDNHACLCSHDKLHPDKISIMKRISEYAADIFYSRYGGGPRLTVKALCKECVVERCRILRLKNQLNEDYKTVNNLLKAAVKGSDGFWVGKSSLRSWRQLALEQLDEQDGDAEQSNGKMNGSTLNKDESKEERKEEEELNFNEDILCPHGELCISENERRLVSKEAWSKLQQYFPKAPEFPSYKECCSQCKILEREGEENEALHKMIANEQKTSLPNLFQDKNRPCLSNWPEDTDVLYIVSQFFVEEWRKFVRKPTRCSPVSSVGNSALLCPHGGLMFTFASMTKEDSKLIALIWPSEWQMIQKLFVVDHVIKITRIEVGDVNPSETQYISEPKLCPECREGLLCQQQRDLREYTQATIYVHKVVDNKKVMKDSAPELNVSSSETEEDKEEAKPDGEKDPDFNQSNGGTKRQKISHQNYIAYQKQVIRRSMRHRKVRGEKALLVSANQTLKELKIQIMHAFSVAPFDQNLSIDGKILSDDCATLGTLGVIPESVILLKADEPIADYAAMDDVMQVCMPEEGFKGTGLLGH
Method in brief: as §1

USP5 = target: T4, USP5 (UniProt P45974)
T4 sequence (whole entry): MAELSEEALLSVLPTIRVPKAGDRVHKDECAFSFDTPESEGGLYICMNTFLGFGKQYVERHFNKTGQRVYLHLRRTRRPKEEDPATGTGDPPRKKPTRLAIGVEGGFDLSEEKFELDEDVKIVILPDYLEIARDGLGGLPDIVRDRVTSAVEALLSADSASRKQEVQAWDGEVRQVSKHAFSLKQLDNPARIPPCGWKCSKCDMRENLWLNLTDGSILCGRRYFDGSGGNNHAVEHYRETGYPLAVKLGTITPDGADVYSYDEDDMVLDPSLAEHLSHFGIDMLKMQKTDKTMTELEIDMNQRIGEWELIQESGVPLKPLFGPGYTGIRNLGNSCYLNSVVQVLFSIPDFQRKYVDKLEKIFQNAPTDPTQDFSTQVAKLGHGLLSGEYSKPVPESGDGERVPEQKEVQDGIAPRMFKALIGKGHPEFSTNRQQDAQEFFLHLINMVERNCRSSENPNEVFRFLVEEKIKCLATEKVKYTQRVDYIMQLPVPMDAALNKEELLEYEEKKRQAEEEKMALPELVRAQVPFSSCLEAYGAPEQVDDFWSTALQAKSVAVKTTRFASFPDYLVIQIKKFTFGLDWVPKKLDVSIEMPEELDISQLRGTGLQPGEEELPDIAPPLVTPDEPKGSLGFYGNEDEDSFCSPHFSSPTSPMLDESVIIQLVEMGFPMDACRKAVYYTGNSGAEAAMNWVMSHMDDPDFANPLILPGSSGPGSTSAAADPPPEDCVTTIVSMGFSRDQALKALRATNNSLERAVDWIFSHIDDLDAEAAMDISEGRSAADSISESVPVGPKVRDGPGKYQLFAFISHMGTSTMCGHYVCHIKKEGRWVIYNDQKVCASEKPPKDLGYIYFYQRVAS
Method in brief: as §1

USP54 = USP54 (UniProt Q70EL1)
Chain of USP54 (Q70EL1 whole entry): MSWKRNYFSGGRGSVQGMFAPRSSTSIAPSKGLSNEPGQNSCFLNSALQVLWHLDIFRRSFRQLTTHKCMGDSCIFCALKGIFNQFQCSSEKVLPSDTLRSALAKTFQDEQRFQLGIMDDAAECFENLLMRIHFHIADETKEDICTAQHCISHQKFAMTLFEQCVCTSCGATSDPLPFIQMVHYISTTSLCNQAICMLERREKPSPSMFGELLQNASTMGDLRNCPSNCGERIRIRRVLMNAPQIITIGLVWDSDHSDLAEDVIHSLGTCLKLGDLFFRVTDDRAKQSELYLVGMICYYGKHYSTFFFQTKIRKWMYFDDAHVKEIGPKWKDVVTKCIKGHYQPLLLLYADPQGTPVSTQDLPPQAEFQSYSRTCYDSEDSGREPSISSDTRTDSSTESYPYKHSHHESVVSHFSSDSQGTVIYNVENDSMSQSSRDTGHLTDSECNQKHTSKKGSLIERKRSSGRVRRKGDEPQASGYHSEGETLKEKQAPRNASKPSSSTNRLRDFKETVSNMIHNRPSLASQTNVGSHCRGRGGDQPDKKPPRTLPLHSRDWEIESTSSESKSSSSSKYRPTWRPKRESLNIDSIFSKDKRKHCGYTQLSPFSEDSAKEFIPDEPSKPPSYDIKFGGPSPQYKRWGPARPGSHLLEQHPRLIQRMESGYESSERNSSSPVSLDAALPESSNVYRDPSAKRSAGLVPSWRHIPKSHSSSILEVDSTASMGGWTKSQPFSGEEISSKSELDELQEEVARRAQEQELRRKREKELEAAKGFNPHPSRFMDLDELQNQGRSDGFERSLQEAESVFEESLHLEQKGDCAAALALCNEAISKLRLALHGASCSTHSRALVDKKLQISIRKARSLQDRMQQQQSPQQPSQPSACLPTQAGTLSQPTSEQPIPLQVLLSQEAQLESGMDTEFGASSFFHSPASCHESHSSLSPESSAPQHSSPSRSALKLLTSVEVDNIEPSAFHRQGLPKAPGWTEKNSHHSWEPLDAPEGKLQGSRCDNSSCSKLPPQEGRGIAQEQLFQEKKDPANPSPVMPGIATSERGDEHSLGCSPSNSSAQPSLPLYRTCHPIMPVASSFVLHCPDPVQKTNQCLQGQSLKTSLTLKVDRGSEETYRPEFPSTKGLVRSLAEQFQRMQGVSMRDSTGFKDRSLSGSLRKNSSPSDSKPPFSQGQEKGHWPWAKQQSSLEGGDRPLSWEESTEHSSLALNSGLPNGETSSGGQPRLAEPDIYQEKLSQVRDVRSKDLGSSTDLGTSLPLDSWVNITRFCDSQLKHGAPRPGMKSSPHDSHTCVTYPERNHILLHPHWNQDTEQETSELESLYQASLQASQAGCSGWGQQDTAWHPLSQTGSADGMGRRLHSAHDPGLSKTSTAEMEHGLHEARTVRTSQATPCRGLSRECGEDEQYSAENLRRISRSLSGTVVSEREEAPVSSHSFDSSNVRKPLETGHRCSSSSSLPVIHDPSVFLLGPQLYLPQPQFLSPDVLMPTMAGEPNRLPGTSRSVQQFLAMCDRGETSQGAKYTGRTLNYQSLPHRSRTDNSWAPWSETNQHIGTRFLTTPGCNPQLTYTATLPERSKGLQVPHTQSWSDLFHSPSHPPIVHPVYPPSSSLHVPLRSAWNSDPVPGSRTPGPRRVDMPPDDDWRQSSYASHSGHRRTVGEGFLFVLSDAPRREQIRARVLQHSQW
Method in brief: as §1

USP7 = USP7 (UniProt Q93009)
Chain of USP7 (Q93009 whole entry, looked up): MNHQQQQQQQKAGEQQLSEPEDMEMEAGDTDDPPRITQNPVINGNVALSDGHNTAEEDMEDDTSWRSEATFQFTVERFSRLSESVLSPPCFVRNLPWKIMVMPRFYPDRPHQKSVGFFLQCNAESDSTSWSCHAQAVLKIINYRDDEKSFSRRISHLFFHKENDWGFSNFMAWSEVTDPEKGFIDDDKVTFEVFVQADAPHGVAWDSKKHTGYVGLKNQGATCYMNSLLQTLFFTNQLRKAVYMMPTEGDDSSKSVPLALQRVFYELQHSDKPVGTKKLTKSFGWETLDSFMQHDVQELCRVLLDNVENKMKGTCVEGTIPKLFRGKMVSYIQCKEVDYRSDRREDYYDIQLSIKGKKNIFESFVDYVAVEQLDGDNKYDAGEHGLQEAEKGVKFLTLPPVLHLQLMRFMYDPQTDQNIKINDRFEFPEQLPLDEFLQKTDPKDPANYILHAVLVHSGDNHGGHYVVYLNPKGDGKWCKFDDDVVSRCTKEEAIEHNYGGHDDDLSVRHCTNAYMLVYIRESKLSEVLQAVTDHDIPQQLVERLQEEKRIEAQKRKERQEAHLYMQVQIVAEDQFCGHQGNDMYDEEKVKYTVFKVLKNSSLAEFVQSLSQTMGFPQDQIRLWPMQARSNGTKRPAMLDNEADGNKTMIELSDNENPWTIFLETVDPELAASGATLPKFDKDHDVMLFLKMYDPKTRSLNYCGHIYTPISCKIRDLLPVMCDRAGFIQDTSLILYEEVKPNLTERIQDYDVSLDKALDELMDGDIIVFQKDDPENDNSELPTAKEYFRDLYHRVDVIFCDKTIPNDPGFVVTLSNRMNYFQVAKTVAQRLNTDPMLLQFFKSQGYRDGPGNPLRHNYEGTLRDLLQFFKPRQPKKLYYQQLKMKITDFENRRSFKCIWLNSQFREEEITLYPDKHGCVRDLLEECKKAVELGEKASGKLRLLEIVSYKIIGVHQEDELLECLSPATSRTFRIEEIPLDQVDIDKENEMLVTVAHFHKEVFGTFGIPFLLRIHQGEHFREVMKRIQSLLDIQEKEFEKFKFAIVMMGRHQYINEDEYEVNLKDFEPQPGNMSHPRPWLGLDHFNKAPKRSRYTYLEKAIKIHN
Method in brief: as §1

USP8 = target: T5, USP8 (UniProt P40818)
T5 sequence (whole entry): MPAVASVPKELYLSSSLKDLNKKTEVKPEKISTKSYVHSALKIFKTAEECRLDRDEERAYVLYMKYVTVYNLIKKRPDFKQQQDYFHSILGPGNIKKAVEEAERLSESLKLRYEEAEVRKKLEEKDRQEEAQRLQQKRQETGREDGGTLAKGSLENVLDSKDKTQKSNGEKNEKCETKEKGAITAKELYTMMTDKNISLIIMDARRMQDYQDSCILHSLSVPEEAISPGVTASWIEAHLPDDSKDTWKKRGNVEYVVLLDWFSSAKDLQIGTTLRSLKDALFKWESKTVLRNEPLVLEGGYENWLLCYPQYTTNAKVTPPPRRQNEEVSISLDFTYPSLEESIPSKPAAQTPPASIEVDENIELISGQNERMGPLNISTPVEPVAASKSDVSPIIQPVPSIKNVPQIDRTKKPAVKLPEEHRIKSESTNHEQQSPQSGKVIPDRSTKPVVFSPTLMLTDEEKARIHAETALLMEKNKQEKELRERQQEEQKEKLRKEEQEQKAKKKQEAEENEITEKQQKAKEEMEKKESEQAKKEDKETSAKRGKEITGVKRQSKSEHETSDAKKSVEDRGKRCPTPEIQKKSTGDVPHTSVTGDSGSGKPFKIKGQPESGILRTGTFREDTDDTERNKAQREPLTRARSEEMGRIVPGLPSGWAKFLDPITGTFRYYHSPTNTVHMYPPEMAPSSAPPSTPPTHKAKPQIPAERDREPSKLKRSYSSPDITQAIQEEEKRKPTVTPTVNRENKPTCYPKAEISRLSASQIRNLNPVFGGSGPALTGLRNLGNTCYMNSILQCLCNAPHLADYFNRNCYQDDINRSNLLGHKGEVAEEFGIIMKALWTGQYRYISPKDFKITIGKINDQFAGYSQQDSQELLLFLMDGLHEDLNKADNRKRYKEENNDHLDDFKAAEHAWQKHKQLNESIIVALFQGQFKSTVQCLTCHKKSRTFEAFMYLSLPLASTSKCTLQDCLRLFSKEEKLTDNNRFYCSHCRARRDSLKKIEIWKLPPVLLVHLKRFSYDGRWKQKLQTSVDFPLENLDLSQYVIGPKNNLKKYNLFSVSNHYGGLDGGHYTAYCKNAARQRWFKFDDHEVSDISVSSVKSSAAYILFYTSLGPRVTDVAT
Method in brief: as §1

Measured: log2 ratio of Biotin-Ahx-Ub-VS probe labelling

Cl.O=C(CCl)N1CCc2ncncc2C1
inactive: USP42 0.0472 | USP46 -0.292 | USP47 -0.409 | USP48 -0.0378 | USP5 -0.0354 | USP54 0.253 | USP7 -0.411 | USP8 -0.218
